Source: PubChem BioAssay
Most compounds without a hit are left out; they make up all but 2.3% or so of the library.
aSyn yeast inh: inhibitors of alpha-synuclein toxicity in yeast | Yeast expressing alpha-synuclein, growth rescue, BacTiter-Glo, 24 h | Potency, µM (series often up to 46.1 µM), for the others: at the top dose growth rescue (activation), hits mostly activators | 370,000 compounds, 0.14% hits; note: potency is the fitted concentration of half-maximal effect; % of control where 0% means no effect; nearly all actives have a fitted effect of over 65% in size
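Rescue of yeast growth: cells expressing toxic alpha-synuclein, induced in galactose at OD600 0.02, incubated with compound 24 h at 30 C. ATP luminescence quantified growth; inhibitors of toxicity appear as activators.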
Mm-Cpn inhibitor: inhibitors of Methanococcus maripaludis chaperonin TRiC (MmCpn) | purified Mm-Cpn ATPase, ADP Transcreener TR-FRET | Potency, µM (titrated, usually from 76.9 µM), for inactives: at the top dose activity, negative = inhibition, actives largely listed as inhibitors | 330,000 compounds, 0.031% hits; note: potency is the fitted concentration of half-maximal effect; % is set by controls: 0 for no effect and ±100 for the full control effect; nearly all actives have a fitted effect of over 80% in size
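TR-FRET (320 nm excitation; 590 and 665 nm emission) reports ADP made from 10 uM ATP by 25 nM enzyme; compounds were preincubated 10 min, reaction run 30 min, both at 37°C.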
FUS suppressor: rescues growth of FUS-expressing yeast | S. cerevisiae FUS-expressing, growth rescue, OD600, 24 h | Potency, µM (series often up to 76.6 µM), usual class: activators | 390,000 compounds, 0.24% hits | AID 1347120;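 note: potency is the fitted concentration of half-maximal effect; plate controls were DMSO vehicle for no effect and reference control for full effect; nearly all actives have a fitted effect of over 55% in size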
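Quantitative HTS measuring growth restoration of FUS-toxic yeast. Galactose-induced cells (OD 0.005) were exposed 24hr at 30C to compounds at several concentrations, then absorbance at 600 nm was recorded.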
TDP43 rescue: rescues yeast growth from TDP-43 toxicity; Potency, µM (titrated, usually from 46.1 µM), inactives show at the highest dose growth rescue (activation), most hits filed as activators; 410,000 compounds, 1.8% hits; TDP-43 expressing yeast growth rescue, BacTiter-Glo, 24 h; note: potency is the fitted concentration of half-maximal effect; % of control where 0% means no effect; nearly all actives have a fitted effect of over 50% in size
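Yeast expressing TDP-43 (pregrown in raffinose, seeded at OD600=0.02 in galactose medium) exposed to compounds 24 hr at 30 deg C. Growth read by BacTiter-Glo luminescence; rescue of toxicity appears as increased signal.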
CCT modulator: cytosolic chaperonin activity modulation; 360,000 compounds, 0.3% hits; purified chaperonin ATPase assay, HTRF ADP detection, 30 min; activity change, % (test concentration not listed), hits read low; in the data active = activity change below about -30%; note: % is set by controls: 0 for no effect and ±100 for the full control effect
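TRiC at 40 or 20 nM final (batch-dependent) in 30 mM Tris pH 7.4, 100 mM KCl, 5 mM MgCl2, 1 mM DTT, with compound at single 76 uM and 10 uM ATP, 30 min at 37 deg C. ADP detected by HTRF Transcreener, 665/615 ratio.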
Abeta yeast res: compounds reversing amyloid beta toxicity in yeast; yeast expressing A-beta42, growth rescue, OD600, 48 h; response scale: 0% DMSO, 100% iron-clioquinol control; Potency, µM (highest dose often 46.1 µM), hits mostly activators; 410,000 compounds, 0.063% hits; note: potency is the fitted concentration of half-maximal effect; nearly all actives have a fitted effect of over 55% in size
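Yeast growth medium received pinned compounds, then yeast cells expressing toxic A-beta were added; plates incubated at 30 C for 48 hr. Growth read as absorbance at 600 nm, normalized to DMSO and equimolar FeCl3 plus clioquinol controls.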
Numbers without * were called inactive; i = inactive; ? = inconclusive; / = no result shown; [ ] = another dose, or the depositor's remark. Unless noted, calls come from the whole dose curve; as a rule, active = well fitted curve in the direction sought with a large enough effect; inconclusive = small, poorly fitted or top-dose-only effect, or another doubt; inactive = no such curve, though single readings can be large; an effect the other way counts as inactive or inconclusive.

SMILES	aSyn yeast inh	Mm-Cpn inhibitor	FUS suppressor	TDP43 rescue	CCT modulator	Abeta yeast res
O=C(OC12CCCN(C1)/C(=C/c1cccc(Cl)c1)C2)C1CCCCC1 (stereo not given)	/	/	i	/	/	/
COC(=O)[C@]12C[C@H](CC(=O)N3CCSCC3)C(=O)N(Cc3ccco3)C1=C[C@H](C(C)C)O[C@@H]2C1CC1	/	/	i	/	/	/
O=C(CSc1ncccn1)N/N=C/c1ccc2c(c1)OCO2	-6.0%	-1.3%	i	-4.4%	-1.2	i
CCOc1ccc(CNC(=O)Cn2ccc3cc(S(=O)(=O)N4CCCCC4)ccc32)cc1	/	/	15.8µM*	18.6%	/	i
O=C1CC(C(=O)N2CCN(Cc3ccccc3)CC2)CN1Cc1ccccc1 (stereo not given)	-0.4%	-1.4%	i	15.0%	0.9	i
COc1cccc(CN(C)C(=S)Nc2cccc(C)c2)c1	-6.2%	1.7%	i	11.2µM*	1.4	i
Nc1ccccc1SC(CC(=O)c1ccccc1)c1ccc([N+](=O)[O-])cc1 (stereo not given)	8.8%	/	i	5.5%	1.1	i
Cc1ccc(-n2ncc3c(NCc4ccco4)ncnc32)cc1C	-0.1%	2.1%	i	9.3%	-3.0	i
COc1ccc(-c2nc3ccc(Cl)cn3c2Cc2ccccc2)cc1OC	-0.7%	/	i	23.1%	2.5	i
COc1ccc(-c2cc3c(c4c2ccn4C)C2CCC3O2)cn1 (stereo not given)	?	/	i	12.6µM*	-2.9	i
Cc1cc(NC(=O)C2CCCN(S(=O)(=O)c3cccc4nonc34)C2)ccc1Br (stereo not given)	-9.4%	/	i	17.3%	/	i
COc1ccccc1CCNC(=O)CSc1nc2c([nH]1)c(=O)n(C)c(=O)n2C	/	/	i	/	/	/
COc1ccc(/C=N/NC(=O)c2ccn[nH]2)cc1COc1ccc(Cl)cc1	12.1%	-4.4%	i	17.8µM*	0.3	i
CCOc1ccccc1N1CCN(C(=O)c2cc3ccccc3cc2OC)CC1	6.9%	-6.3%	i	14.1µM*	-1.6	i
S=C(N/N=C/c1ccco1)NC1CC2CCC1C2 (stereo not given)	-9.7%	-0.4%	i	14.1µM*	-0.6	?
O=C(CCc1nc2ccccc2s1)NCc1ccccc1F	-0.5%	2.0%	i	12.4%	-0.5	20µM*
O=c1cc(-c2ccc(Cl)cc2)[nH]c2ccccc12	-15.7%	-0.9%	i	7.8%	0.7	i
CC1(C)CC(=O)C2=C(C1)O[C@@]1(c3ccsc3)Cc3cc(C#N)ccc3C2O1	/	-0.7%[15.4 µM]	/	/	/	/
CC[N+]1(CC(=O)c2cccs2)CCCCC1	-9.5%	/	/	/	/	/
O=C1c2sccc2-c2cccc3cccc1c23	?	/	i	-51.9%	-3.4	i
O=C1CC(N2CCN(c3ccccc3Cl)CC2)C(=O)N1c1cccc(F)c1 (stereo not given)	0.5%	0.0%	i	12.6µM*	-1.1	i
O=S(=O)(NCCc1csc(-c2cccnc2)n1)c1cc(F)ccc1F	-14.6%	-11.3%	/	?	1.0	14.1µM*
COc1ccc(N2CCN(C(=O)c3ccc4c(c3)CCN4S(=O)(=O)c3ccccc3)CC2)cc1	8.2%	1.3%	?	?	-3.9	i
CC1(C(=O)Nc2cccc3ccccc23)CCN1C(=O)Cc1ccc(Cl)cc1Cl (stereo not given)	?	/	?	35.5µM*	0.8	i
COc1ccc(NC(=O)c2cc3c(=O)n(C)c4ccccc4c3n2C)cc1OC	1.3%	1.9%	?	7.8%	-31.6*	i
SMILES	aSyn yeast inh	Mm-Cpn inhibitor	FUS suppressor	TDP43 rescue	CCT modulator	Abeta yeast res
CC(C)(C)c1nnc(N/N=C/c2ccccc2O)n(N)c1=O	17.8µM*	2.0%	i	12.8%	1.8	11.2µM*
COc1ccc(NC(=O)c2cc3nc(-c4ccc(Cl)c(Cl)c4)cc(C(F)(F)F)n3n2)c(OC)c1	/	/	i	21.0%	/	i
CCOC(=O)c1c(-c2ccc(OC)cc2)csc1/N=C/C1=C(O)CCCC1=O	10.8%	-3.7%	?	8.91µM*	-3.2	i
COc1cccc(NC(=O)CN(C)C(=O)c2cc(C)oc2C)c1	1.1%[1.84 µM]	-0.1%	i	8.6%	-30.5*	i
Oc1ccc2ccccc2c1CNc1ccc(Br)cn1	1.2%	0.4%	i	20µM*	-2.2	i
Fc1ccccc1/C=N/n1cnnc1	?	0.4%	i	-10.6%	1.0	i
CCOC(=O)C(=CNc1ccc(Cl)cn1)C(=O)OCC	1.8%	0.8%	i	11.2µM*	-4.5	i
CCN(CC)c1ccc(CNc2nc3ccccc3n2CCN2CCOCC2)cc1	1.0%	-1.9%	i	-18.8%	3.5	i
Cc1ccc(CNC(=O)c2cc3c(=O)n(C)c4ccccc4c3n2C)cc1	3.1%	0.1%	i	0.0%	-31.6*	i
CSc1nnc(-c2ccccc2)o1	-4.0%	0.1%	i	-5.2%	-3.5	i
Cc1ccc(C2CC2c2n[nH]c(=S)n2-c2cccc(Cl)c2)cc1 (stereo not given)	9.1%	-0.8%	i	35.5µM*	-1.4	i
CC(=O)N1N=C(c2ccc(Br)cc2)CC1c1cn(C)c2ccccc12 (stereo not given)	?	?	/	25.1µM*	1.2	i
COc1ccc(-c2noc(CSc3nnc(Cc4ccccc4)n3-c3ccc(F)cc3)n2)cc1	/	/	14.1µM*	35.5µM*	/	i
O=C(Nc1ccccc1C(=O)Nc1ccc(Br)cn1)c1ccccc1Cl	1.6%[1.84 µM]	-0.1%	i	20µM*	-2.1	i
COc1ccc(NC(=O)CC2C(=O)NCCN2C(=O)c2ccc(N(C)C)cc2)cc1 (stereo not given)	4.6%	0.7%	i	-6.8%	-49.9*	i
Clc1nc(NCc2ccco2)c2ccccc2n1	9.2%	/	/	/	/	/
COc1cc(Nc2nc(-c3ccccc3)c3cc(C)ccc3n2)cc(OC)c1OC	-24.0%	1.0%	i	20µM*	0.1	i
Oc1ccccc1C=NN1CCN(Cc2ccccc2)CC1	/	/	i	/	/	/
COC(=O)CN1C(=O)C2(OCCCO2)c2cc(Br)ccc21	-7.5%	0.0%	i	-19.8%	0.4	i
COc1ccc(S(=O)(=O)Nc2cccc3c2O[C@H](CN(C)S(=O)(=O)c2ccccc2)[C@@H](C)CN([C@H](C)CO)C3=O)cc1	-2.1%	-0.8%	15.8µM*	8.4%	-0.5	i
COc1ccc(C2Nc3ccccc3C(=O)N2Cc2ccco2)cc1COc1ccccc1C (stereo not given)	/	/	i	/	/	/
COc1ccc([C@@H]2[C@@H]3C(=O)N(C(C)(C)C)C(=O)[C@@H]3[C@]3(Cc4ccccc4)C(=O)N(c4cccc(Cl)c4)C(=O)N23)cc1	3.5%	0.5%	28.2µM*	23.8%	-0.9	i
Cc1nn(Cc2ccccc2Cl)c2sc(C(=O)Nc3nccs3)cc12	3.3%	-20.8%	i	-10.7%	-56.7*	i
